The values below come from PubChem BioAssay AID743143 (Broad Institute, 2013).

This assay is described as follows: HepG2 cell cytotoxicity, dose response, cytotoxicity control, ATP luminescence, dry powder, Set4 (AID 743143). The conditions noted are these: HepG2 viability, CellTiter-Glo ATP luminescence, 72 h; series mostly up to 26 µM.

Entries with a potency or affinity are not part of this list. The source made the active and inactive calls.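 Rule for the calls: active = falling signal curve whose fitted half-maximal dose lies at or below the top valid tested dose; inconclusive = flat fit showing 30 to 70% loss, or poor fit; inactive = rising signal, flat within 30%, or half-maximal dose above top.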

`CC(NC(=O)CCNC(=O)c1ccc(Cl)cc1)c1ccc2c(c1)OCO2` (stereo not drawn): the outcome was inactive.
For `Cc1cccc(C(=O)NCCC(=O)NC2CCCc3ccccc32)c1` (stereo not drawn), the result was inactive.
Regarding `O=C(CCNC(=O)c1ccc(Cl)cc1)NC1CCCc2ccccc21` (stereo not drawn), the compound was classed as inactive.
Consider `O=C(CCNC(=O)c1ccc(OC(F)(F)F)cc1)N[C@@H]1CCCc2ccccc21`, for which the compound was called inactive.
For `CN(C(=O)CCNC(=O)c1ccc(F)cc1F)C1CCCc2ccccc21` (stereo not drawn) the value was “inactive”.
Consider `O=C(CCCNC(=O)c1ccc(OC(F)(F)F)cc1)N[C@@H]1CCCc2ccccc21`, for which the compound was classed as inactive.
With `O=C(NC1CCc2ccccc21)C1CCCN(C(=O)c2ccc(Cl)cc2)C1` (stereo not drawn), the compound was classed as inactive.
In the case of `O=C(CNC(=O)c1ccc(OC(F)(F)F)cc1)N[C@@H]1CCCc2ccccc21`, the outcome was inactive.
For `O=C(CCNC(=O)c1ccc(C(F)(F)F)cc1)N[C@@H]1CCCc2ccccc21` the value was “inactive”.
On to `O=C(Cc1ccc(Cl)cc1)NCCC(=O)N[C@@H]1CCCc2ccccc21`, for which the outcome was inactive.
In the case of `Cc1ccc(C(=O)NCCC(=O)N[C@@H]2CCCc3ccccc32)cc1`, the compound was classed as inactive.
As to `CC(=O)NCCC(=O)N[C@@H]1CCCc2ccccc21`, the compound was classed as inactive.
As to `O=C(CCNC(=O)c1ccc(Cl)cc1)NC1CCCCC1`, the compound was classed as inactive.
For `O=C(CCNC(=O)c1ccc(Cl)cc1)N[C@@H]1CCCc2ccccc21`, the outcome was inactive.
Turning to `O=C(CCNC(=O)c1ccc(Cl)cc1)N[C@H]1CCCc2ccccc21`, the result was inactive.
Consider `COc1ccccc1C(=O)NCCC(=O)NC1CCCc2ccccc21` (stereo not drawn), for which the compound was called inactive.
As for `CC(NC(=O)CCNC(=O)c1ccc(Cl)cc1)c1ccc(F)cc1` (stereo not drawn), the compound was classed as inactive.
Consider `CC(C)(C)OC(=O)NCCC(=O)N[C@H]1CCCc2ccccc21`, for which the result was inactive.
